Screening results as filed in PubChem.
An excerpt weighted towards active compounds, which were near 3.7% of everything screened.
D3 ag – qHTS of D3 Dopamine Receptor Agonist: qHTS; D(3) dopamine receptor (Homo sapiens), P35462; max activation, %; AID 652048, 2013; 0.58% of 410,000 active; D3R DiscoveRx beta-arrestin cells, luminescence, 90 min; in the data active = max activation above about 30%; also: 0% is about no effect
Target sequence (P35462 whole entry, looked up): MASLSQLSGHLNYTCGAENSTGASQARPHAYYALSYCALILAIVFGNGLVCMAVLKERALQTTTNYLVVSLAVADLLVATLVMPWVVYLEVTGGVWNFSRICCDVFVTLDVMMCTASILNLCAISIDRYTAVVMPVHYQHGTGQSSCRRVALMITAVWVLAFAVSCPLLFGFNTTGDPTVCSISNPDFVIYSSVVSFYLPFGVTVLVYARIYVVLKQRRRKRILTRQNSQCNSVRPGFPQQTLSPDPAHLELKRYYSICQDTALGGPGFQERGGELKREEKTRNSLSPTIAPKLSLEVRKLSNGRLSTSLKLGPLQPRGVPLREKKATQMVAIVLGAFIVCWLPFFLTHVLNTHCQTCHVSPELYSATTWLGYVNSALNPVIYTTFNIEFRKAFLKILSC
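Cells at 1500/well, incubated overnight, then treated with pinned compounds (dopamine as control) for 90 min at 37 degrees C. DiscoveRx reagent added for 30 - 60 minutes at room temperature; luminescence read.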
RGS4 inhibitor – Inhibitors of Regulator of G Protein Signaling (RGS) 4: qHTS; Transcreener GDP fluorescence polarization, RGS4-accelerated GTP hydrolysis; Regulator of G-protein signaling 4 (Homo sapiens), P49798; AID 504845, 2011; Potency, µM (series often up to 114 µM), for the others: at the highest dose activity change, negative = inhibition, usual class: inhibitors; 0.039% of 390,000 active; also: potency is read from the fitted curve at half-maximal effect; % is scaled to controls: 0 for no effect and ±100 for the full control effect; nearly all actives have a fitted effect of over 75% in size
Target sequence (P49798 whole entry, looked up): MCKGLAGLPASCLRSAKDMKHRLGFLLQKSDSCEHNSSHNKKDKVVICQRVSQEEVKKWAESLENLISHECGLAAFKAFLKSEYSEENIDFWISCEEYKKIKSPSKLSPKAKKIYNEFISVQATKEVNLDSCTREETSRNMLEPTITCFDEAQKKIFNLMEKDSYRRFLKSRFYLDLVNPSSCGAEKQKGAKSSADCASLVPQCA
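MLSMR compounds (23 nl, pin-transferred) preincubated 10 min at room temperature with a 500nM (2x) first reagent, then RGS4 at 900nM (2x) plus Transcreener GDP mix added; fluorescence polarization (620/688 nm) read before and after 90 min at 30 °C.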
PTHR1 ag – qHTS for PTHR1 Agonists: Primary Screen; AID 743266, 2014; 0.075% of 410,000 active; Potency, µM (series often up to 115 µM), for inactives: at the top dose activation, usual class: activators; HEK293 GP2 PTHR1 cells, GloSensor cAMP luminescence, 1 h; Parathyroid hormone/parathyroid hormone-related peptide receptor (Homo sapiens), Q03431; also: potency is read from the fitted curve at half-maximal effect; nearly all actives have a fitted effect of over 55% in size
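HEK-293-derived GP2 cells expressing PTHR1 and a GloSensor cAMP reporter, 3,000/well, plated overnight, given luciferin plus IBMX (each 0.5 mM as added) for 1 h at 37 °C, then compound for 1 h at 37 °C. Luminescence was read after 15 min at room temperature.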
B2AR arrestin – qHTS assay of beta-arrestin-biased ligands of beta2-adrenergic receptor; Beta-2 adrenergic receptor (Homo sapiens), P07550; beta-arrestin recruitment to beta2AR, cell-based reporter; Potency, µM (highest dose often 46.1 µM), for inactives: top-dose activation, usual class: activators; 0.02% of 330,000 active;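 also: potency is read from the fitted curve at half-maximal effect; 0% = DMSO controls and full agonism = EC100 isoproterenol or metaproterenol; nearly all actives have a fitted effect of over 65% in size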
BRCA1 expr up – qHTS Assay to Identify Small Molecule Activators of BRCA1 Expression | AID 624202, 2012 | Potency, µM (highest dose often 46.1 µM), for the others: at the top dose activation, usual class: activators | MCF7-BRCA1-FFLuc reporter, luminescence, 48 h; response scale: scaled: vehicle 0%, 10 µM genistein 100% | 1.1% of 380,000 active; also: potency is read from the fitted curve at half-maximal effect; nearly all actives have a fitted effect of over 80% in size
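Quantitative HTS in MCF7 cells stably reporting BRCA1 expression via firefly luciferase. Compound treatment lasts 48 h at 37 °C in phenol-red free MEM. Activation is expressed relative to genistein at 10 microM and DMSO.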
D3 antag – qHTS of D3 Dopamine Receptor Antagonist: qHTS; D(3) dopamine receptor (Homo sapiens), P35462; D3R cells, DiscoveRx beta-arrestin luminescence, antagonist mode; stronger effect = lower value; max response, negative = inhibition, %; 2.5% of 360,000 active; AID 652054, 2013; in the data active = max response below about -50%; inconclusive = no clear call, values can overlap the other calls; also: % is scaled to controls: 0 for no effect and ±100 for the full control effect
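Cells plated overnight at 1500 cells/well, then exposed to library compounds with dopamine controls for 90 minutes at 37 degrees C. DiscoveRx reagent added for 30–60 minutes at room temperature; luminescence read, quantitative HTS format.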
Active calls of the source: *; ! = a repeat was not active; [ ] = dose if it differs, or a comment. Unless noted, calls follow the shape of the dose curve; as a rule, active = well fitted curve in the direction sought with a large enough effect; inconclusive = small, poorly fitted or top-dose-only effect, or another doubt; inactive = no such curve, though single readings can be large; an effect the other way counts as inactive or inconclusive.

How did CCN(c1ccccc1)S(=O)(=O)c1cccc(C(=O)NCc2ccccn2)c1 do in these assays?
D3 ag: -3; RGS4 inhibitor: 7%; PTHR1 ag: -2%; B2AR arrestin: 0%; BRCA1 expr up: 14%; D3 antag: -8

How did COc1ccccc1-c1nn2c(=O)cc(C)nc2s1 do in these assays?
D3 ag: 2; RGS4 inhibitor: 0%; PTHR1 ag: inactive; B2AR arrestin: 0%; BRCA1 expr up: 10µM*; D3 antag: 15

How did O=C(CNC(=O)c1ccccc1F)Nc1ccc2c(c1)CCC2 do in these assays?
D3 ag: 4; RGS4 inhibitor: -10%; PTHR1 ag: inactive; B2AR arrestin: 0%; BRCA1 expr up: 4µM*; D3 antag: -7

Results for CCOC(=O)N1CCN(C(=O)CSCc2ccccc2)CC1 ?
D3 ag: 7; RGS4 inhibitor: 7%; PTHR1 ag: inactive; B2AR arrestin: 0%; BRCA1 expr up: 11µM*; D3 antag: 7

How did Cc1cc2ncc(-c3ccccc3)nc2cc1C do in these assays?
D3 ag: -1; RGS4 inhibitor: -27%; PTHR1 ag: -40%; B2AR arrestin: 1%; BRCA1 expr up: inconclusive; D3 antag: 15

How did O=C(O)C1CCCCC1C(=O)Nc1ccccc1F (stereo unspecified) do in these assays?
D3 ag: -8; RGS4 inhibitor: 30%; PTHR1 ag: -29%; B2AR arrestin: 0%; BRCA1 expr up: 2%; D3 antag: -51*

How did CC1CCC(NC(=O)CCC(=O)N2CC(C)Oc3ccccc32)CC1 (stereo unspecified) do in these assays?
D3 ag: -16; RGS4 inhibitor: -23%; PTHR1 ag: -12%; B2AR arrestin: -1%; BRCA1 expr up: 89%; D3 antag: -92*

Results for Cc1ccc2nc(/C(C#N)=C\c3ccc(N4CCOCC4)o3)[nH]c2c1 ?
D3 ag: 3; RGS4 inhibitor: inconclusive; PTHR1 ag: -3%; B2AR arrestin: 0%; BRCA1 expr up: 66%; D3 antag: 0

How did CCn1c(O)c(N=NC(=O)CNC(=O)c2ccco2)c2ccccc21 do in these assays?
D3 ag: -3; RGS4 inhibitor: 9%; PTHR1 ag: inactive; B2AR arrestin: -1%; BRCA1 expr up: -35%; D3 antag: -2

What do the screens show for `S=C(NCc1ccco1)N1CCN(Cc2ccco2)CC1`?
D3 ag: -2; RGS4 inhibitor: -33%; PTHR1 ag: inactive; B2AR arrestin: -1%; BRCA1 expr up: 3%; D3 antag: inconclusive

Results for CC(C)CCN1CCC(CN2C(=O)C(=O)NC[C@@H]2CC(C)C)CC1 ?
D3 ag: -5; PTHR1 ag: -11%; BRCA1 expr up: 8%; D3 antag: inconclusive

How did Cc1ccc(NC(=O)Nc2ccc3c(c2)OCO3)c(Br)c1 do in these assays?
D3 ag: -2; RGS4 inhibitor: -26%; PTHR1 ag: inactive; B2AR arrestin: 6%; BRCA1 expr up: 1.8µM*; D3 antag: -9

How did Cc1ccc(C(=O)NCCN2CCN(C(=O)c3ccc(C)c(C)c3)CC2)cc1C do in these assays?
D3 ag: -28; RGS4 inhibitor: 30%; PTHR1 ag: -71%; B2AR arrestin: -1%; BRCA1 expr up: -13%; D3 antag: -98*

Results for CCCn1c(N)c(N(CCOC)C(=O)/C=C/c2cccc(Cl)c2)c(=O)[nH]c1=O ?
D3 ag: -2; RGS4 inhibitor: -6%; PTHR1 ag: inactive; B2AR arrestin: 0%; BRCA1 expr up: 2%; D3 antag: 0

What do the screens show for `O=C(NCC(c1ccco1)N1CCCCC1)c1cc2c(s1)CCCC2` (stereo unspecified)?
D3 ag: -24; RGS4 inhibitor: -11%; PTHR1 ag: -21%; B2AR arrestin: 0%; BRCA1 expr up: 5%; D3 antag: -75*

What do the screens show for `CC(C)c1ccc(C2=NC(c3ccncc3)=Nc3ccc(F)cc3N2)cc1`?
D3 ag: -12; RGS4 inhibitor: 5%; PTHR1 ag: inactive

What do the screens show for `COc1nccnc1NS(=O)(=O)c1ccc(NC(=S)NC(=O)/C=C/c2ccccc2)cc1`?
D3 ag: -10; RGS4 inhibitor: -33%; PTHR1 ag: -87%; B2AR arrestin: 0%; BRCA1 expr up: -1%; D3 antag: -63*

What do the screens show for `O=C(COc1ccc(Br)cc1Cl)NC(=O)NC1CCCC1`?
D3 ag: -3; RGS4 inhibitor: 4%; PTHR1 ag: -39%; B2AR arrestin: 0%; BRCA1 expr up: inconclusive; D3 antag: -2

How did Cn1c(=O)c2cc(NC(=O)CC(C)(C)C)ccc2n1-c1ccccc1F do in these assays?
D3 ag: -7; PTHR1 ag: -13%; BRCA1 expr up: 18%; D3 antag: 0

How did OC1(c2ccc(Cl)c(C(F)(F)F)c2)CCN(CCCC(c2ccc(F)cc2)c2ccc(F)cc2)CC1 do in these assays?
D3 ag: -16

What do the screens show for `Cc1ccc(NC(=O)c2ccc([N+](=O)[O-])o2)c(C)c1`?
D3 ag: -1; RGS4 inhibitor: 16%; PTHR1 ag: -37%; B2AR arrestin: 0%; BRCA1 expr up: -85%; D3 antag: -1

How did CC(=O)N1[C@H](C)C=C[C@]1(Cc1ccccc1)C(=O)O do in these assays?
D3 ag: 31*; RGS4 inhibitor: -7%; PTHR1 ag: inactive; B2AR arrestin: 0%; BRCA1 expr up: -9%; D3 antag: 8

What do the screens show for `Cc1cccc(N/C=C/c2onc(C)c2[N+](=O)[O-])c1`?
D3 ag: 0; RGS4 inhibitor: 29%; PTHR1 ag: inactive; BRCA1 expr up: 2.5µM*; D3 antag: inconclusive

Results for CS(=O)(=O)N1CCC(C(=O)NNC(=O)Nc2ccc(F)c(Cl)c2)CC1 ?
D3 ag: -9; RGS4 inhibitor: 17%; PTHR1 ag: -1%; B2AR arrestin: -1%; BRCA1 expr up: 3%; D3 antag: 0

What do the screens show for `Cc1ccc2c(c1)[C@@H]1CN(C)CC[C@@H]1N2S(=O)(=O)c1ccc(F)cc1`?
D3 ag: -21; RGS4 inhibitor: 9%; PTHR1 ag: 0%[57.5 µM]; B2AR arrestin: 0%; BRCA1 expr up: 0%; D3 antag: -63*

Results for O=C(NCC(c1ccco1)N1CCCCC1)c1cccs1 (stereo unspecified) ?
D3 ag: -5; RGS4 inhibitor: -17%; PTHR1 ag: inactive; B2AR arrestin: 0%; BRCA1 expr up: -10%; D3 antag: 5
